High-throughput results: PubChem BioAssay, Broad Institute
The list is not random: actives were taken first. Their share in the collection is about 6.7%.
C diff growth: C. difficile growth inhibitors, primary screen, HTS; 86,000 tested, 0.25% active; growth activity, negative = inhibition, % at 16 µg/mL (by protocol); Clostridium difficile clinical isolate growth, OD600, 24 h; active compounds read low;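 active means mean growth activity at or below -80% and every replicate also at or below -80%; inconclusive means mean at or below -80% but some replicate above -80%; inactive means mean growth activity above -80%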;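 further: 0% = DMSO wells and -100% = levofloxacin 16 µg/mL wells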
T cruzi growth-1: T. cruzi intracellular proliferation inhibitors, primary screen, cell-based, beta-gal Tulahuen parasites, NIH3T3 host, luminescence | inhibition, % at 8.34 µM | T. cruzi beta-gal in NIH3T3, GalScreen luminescence, 90 h | 77,000 tested, 5.9% active;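 active means mean inhibition above about 93%, with at least 55% of replicates each passing it, limit read from the data, passing the limit was not always enough; inconclusive means only one of those two conditions holds; inactive means neither condition holds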
Pf Dd2 inh: P. falciparum Dd2 growth inhibitors, primary screen, SYBR Green fluorescence, single dose replicates | AID 1159554, 2015 | 72 h; active compounds read low | activity change, % at 10 µM | 94,000 tested, 2.3% active; in the data active means activity change below about -80%; inconclusive means no clear call, values can overlap the other calls
T cruzi growth-2: T. cruzi intracellular proliferation inhibitors, confirmation, cell-based, NIH3T3 host, beta-gal parasite, luminescence, cherry-pick; shares compounds with T cruzi growth-1; T. cruzi beta-gal in NIH3T3, GalScreen luminescence, 90 h; inhibition, % at 8.35 µM; 5,600 tested, 72% active;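 active means mean replicate inhibition above about 95% and at least 55% of replicates individually reaching it, limit read from the data; inconclusive means only one of the two criteria is met; inactive means neither criterion is met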
T cruzi growth-3: inhibitors of intracellular T. cruzi replication, confirmation, NIH3T3 host cells, beta-gal parasites, cherry-pick, set 2. shares compounds with T cruzi growth-1. T. cruzi beta-gal in NIH3T3, GalScreen luminescence, 90 h. inhibition, % at 2.09 µM. 5,600 tested, 21% active;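 active means mean inhibition above about 95%, with at least 55% of replicates also reaching it, limit read from the data; inconclusive means meets just one of the two conditions; inactive means meets neither condition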;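 further: plate controls were neutral control median for no effect and positive control median for full effect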
NIH3T3 tox: cytotoxicity in mouse NIH/3T3 fibroblasts, confirmation, cytotoxicity control for T. cruzi proliferation inhibitor project, cell-based, cherry-pick, single point; shares compounds with T cruzi growth-1; NIH/3T3 viability, CellTiter-Glo ATP luminescence, 90 h; cytotoxicity (signal decrease), % at 8.35 µM; 5,600 tested, 14% active; AID 651742, 2012;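 active means mean signal decrease across replicates above about 35% based on untreated-well scatter, with enough replicates individually passing, limit read from the data; inconclusive means no rule stated though some were filed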;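 further: 0% = median of neutral control wells and 100% = median of positive control wells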
3T3 cytotox 2: NIH/3T3 fibroblast cytotoxicity, confirmation, cytotoxicity control, cell-based, cherry-pick, single point, set 2. shares compounds with T cruzi growth-1. NIH/3T3 viability, CellTiter-Glo ATP luminescence, 90 h. inhibition, % at 24.9 µM. 5,600 tested, 56% active. AID 651744, 2012;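 active means mean loss of cell viability signal at or above a set limit, and enough replicates individually reaching it; inconclusive means meets only the mean limit or only the replicate share; inactive means meets neither condition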;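 further: 0% = median of neutral control wells and 100% = median of positive control wells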
* = called active by the depositor; ? = inconclusive; · = no result shown.

SMILES	C diff growth	T cruzi growth-1	Pf Dd2 inh	T cruzi growth-2	T cruzi growth-3	NIH3T3 tox	3T3 cytotox 2
C[C@@H]1CN([C@H](C)CO)C(=O)c2cc(NC(=O)Cc3ccccc3)ccc2O[C@@H](C)CCCCO[C@@H]1CN(C)S(=O)(=O)c1ccc(Cl)cc1	-1	108*	-84*	109*	85	-13	22
C[C@@H]1CN([C@@H](C)CO)C(=O)c2cc(NC(=O)CCCN(C)C)ccc2O[C@@H](C)CCCCO[C@@H]1CN(C)Cc1ccc(C(F)(F)F)cc1	1	-70	-80	·	·	·	·
Cc1ccc(S(=O)(=O)N(C)C[C@H]2Oc3c(NC(=O)Nc4ccccc4)cccc3C(=O)N([C@H](C)CO)C[C@H]2C)cc1	4	101*	-37	?	20	6	48*
O=C(C[C@H]1CC[C@H]2[C@@H](COC[C@H](O)CN2Cc2ccc3c(c2)OCO3)O1)Nc1ccccc1	4	45	-9	·	·	·	·
CNC[C@@H]1Oc2cc(C#CCC3CCCC3)ccc2S(=O)(=O)N([C@@H](C)CO)C[C@H]1C	20	?	-61	101*	60	?	105*
O=C(NCC[C@@H]1CC[C@H](NC(=O)C2CCCCC2)[C@H](CO)O1)c1cnccn1	1	·	-33	·	·	·	·
CN(C)C(=O)C[C@@H]1CC[C@@H]2[C@H](COC[C@H](O)CN2S(=O)(=O)c2ccccc2Cl)O1	5	24	31	·	·	·	·
CCC(=O)N1C[C@@H]2[C@H](c3ccccc31)[C@H](CO)N2Cc1ccccc1OC	-2	-5	-71	·	·	·	·
C[C@@H]1CCCCO[C@H](CN(C)C(=O)C2CCCCC2)[C@@H](C)CN([C@@H](C)CO)C(=O)c2cc(NC(=O)Nc3ccc(C(F)(F)F)cc3)ccc2O1	7	120*	-88*	98*	106*	-13	-8
CCN1[C@H](C(=O)NCC2CC2)[C@@H](CO)[C@@H]2Cn3c(ccc(-c4ccccc4)c3=O)[C@@H]21	1	24	-3	·	·	·	·
N#C[C@H]1[C@@H](c2ccc(C3=CCCCC3)cc2)[C@H](CO)N1C(=O)NC1CCCCC1	1	100*	30	105*	83	41*	54*
OC[C@H]1Nc2ccc(C#Cc3ccc(F)cc3)cc2[C@H]2[C@@H]1CCN2Cc1nccs1	2	103*	-22	107*	102*	15	106*
Cc1ccc(S(=O)(=O)N[C@H]2CC[C@H](CCNS(=O)(=O)Cc3ccccc3)O[C@H]2CO)cc1	-7	3	3	·	·	·	·
Cc1ccc(S(=O)(=O)Nc2ccc3c(c2)C(=O)N([C@@H](C)CO)C[C@H](C)[C@@H](CN(C)S(=O)(=O)c2ccccc2)OCCCC[C@H](C)O3)cc1	-7	102*	-64	109*	78	7	-7
CN(C)C(=O)C[C@H]1C=C[C@H](NC(=O)NC2CCCCC2)[C@@H](CO)O1	1	·	-7	·	·	·	·
Cc1ccc(S(=O)(=O)N(C)C[C@@H]2OCCCC[C@H](C)Oc3ccc(NC(=O)Nc4ccccc4)cc3C(=O)N([C@@H](C)CO)C[C@@H]2C)cc1	5	108*	-90*	102*	71	-2	6
C[C@@H]1CN([C@@H](C)CO)C(=O)Cc2cc(NC(=O)c3ccncc3)ccc2O[C@@H]1CN(C)Cc1ccc(-c2ccccc2)cc1	-14	48	-26	·	·	·	·
COCC#Cc1ccc([C@H]2[C@@H](CO)N3CCCCN(C(=O)NC4CCCC4)C[C@H]23)cc1	-3	76	-4	·	·	·	·
